The source of these data is PubChem BioAssay (EPA / NIEHS).

Settings in all cases: mRNA level, 48 h; actives raise or lower the signal
Read-out in test [1]: Bcl-2 (BAD) gene, BAD (gene 572)
The experiment in a line: LTEA_HepaRG_BAD: Life Technologies and Expression Analysis (LTEA) Assay for Bcl-2 (BAD) gene using HepaRG (AID 2283469). The method in brief: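 HepaRG, 48 h exposure, 8-pt half-log curve from 100 uM in 0.5% DMSO, duplicates. Readout: TaqMan qRT-PCR for BAD mRNA, housekeeping-normalised (ACTB/GAPDH/POLR2A); gain or loss fitted against DMSO baseline.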

Read-out in test [2]: Bcl-2 (BAX) gene, BAX (gene 581)
The test is described as follows: LTEA_HepaRG_BAX: Life Technologies and Expression Analysis (LTEA) Assay for Bcl-2 (BAX) gene using HepaRG (AID 2283470). An outline of the steps: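 Cells were thawed, plated for 48 h, moved to serum-free induction medium and dosed for 48 h (highest concentration 100 uM, half-log steps, 0.5% DMSO). Total RNA was then analysed for BAX expression by qRT-PCR.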

Read-out in test [3]: adenosine kinase (ADK) gene, ADK (gene 132)
The test is described as follows: LTEA_HepaRG_ADK: Life Technologies and Expression Analysis (LTEA) Assay for adenosine kinase (ADK) gene using HepaRG (AID 2283471). An outline of the steps:
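HepaRG (human liver), 48 h chemical exposure, 8-pt half-log series, top 100 uM, 0.5% DMSO vehicle. Readout: ADK mRNA by qRT-PCR vs housekeeping genes; bidirectional curve fit relative to DMSO baseline.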

Read-out in test [4]: Alpha-fetoprotein (AFP) gene, AFP (gene 174)
The experiment in a line: LTEA_HepaRG_AFP: Life Technologies and Expression Analysis (LTEA) Assay for Alpha-fetoprotein (AFP) gene using HepaRG (AID 2283472). The method in brief:
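Chemicals were tested on differentiated HepaRG cells for 48 hours at eight concentrations up to 100 uM, with 0.5% DMSO as vehicle. AFP expression was then quantified by qRT-PCR and analyzed for gain or loss relative to DMSO.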

Read-out in the next test: BCL2L11 (gene 10018)
The experiment in a line: LTEA_HepaRG_BCL2L11: Life Technologies and Expression Analysis (LTEA) Assay for Bcl-2 (BCL2L11) gene using HepaRG (AID 2283473). An outline of the steps: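 Differentiated human HepaRG cells were exposed 48 h in serum-free induction medium to eight half-log concentrations up to 100 uM in 0.5% DMSO, in duplicate. BCL2L11 mRNA was quantified by TaqMan qRT-PCR, normalized to ACTB, GAPDH and POLR2A; induction or repression fitted versus DMSO.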

Read-out in test [5]: Apolipoprotein A-V (APOA5) gene, APOA5 (gene 116519)
The experiment in a line: LTEA_HepaRG_APOA5: Life Technologies and Expression Analysis (LTEA) Assay for Apolipoprotein A-V (APOA5) gene using HepaRG (AID 2283474). The method in brief:
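Differentiated HepaRG cells in serum-free induction medium, exposed 48 h in duplicate to eight half-log concentrations topping at 100 uM (0.5% DMSO). APOA5 mRNA by Fluidigm TaqMan qRT-PCR, normalized to ACTB, GAPDH and POLR2A; bidirectional fit versus DMSO.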

Read-out in test [6]: Apoptosis regulator Bcl-2 (Homo sapiens) (UniProt P10415)
The test is described as follows: LTEA_HepaRG_BCL2: Life Technologies and Expression Analysis (LTEA) Assay for Bcl-2 gene using HepaRG (AID 2283475). The method in brief:
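Plated human HepaRG cells are exposed to test chemicals for 48 h across eight concentrations from 100 uM downward in half-log steps (0.5% DMSO). BCL2 expression is then measured by qRT-PCR with housekeeping normalisation and fitted bidirectionally against vehicle.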

Read-out in the next test: Caspase-3 (Homo sapiens) (UniProt P42574)
The test is described as follows: LTEA_HepaRG_CASP3: Life Technologies and Expression Analysis (LTEA) Assay for cysteine-aspartic acid protease (CASP3) using HepaRG (AID 2283477). The method in brief: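 Differentiated HepaRG cells, plated 48 h, were treated in duplicate in serum-free induction medium for 48 h with eight half-log concentrations up to 100 uM in 0.5% DMSO. CASP3 mRNA measured by qRT-PCR, normalized to ACTB, GAPDH, POLR2A.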

Read-out in test [7]: Cytochrome P450 (CYP24A1), CYP24A1 (gene 1591)
The test is described as follows: LTEA_HepaRG_CYP24A1: Life Technologies and Expression Analysis (LTEA) Assay for Cytochrome P450 (CYP24A1) using HepaRG (AID 2283478). An outline of the steps: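 HepaRG cells plated 48 h, then exposed in duplicate in serum-free induction medium for 48 h to 8-point half-log series from 100 uM in 0.5% DMSO. CYP24A1 mRNA by Fluidigm qRT-PCR, normalized to ACTB, GAPDH, POLR2A; bidirectional fit versus DMSO.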

Read-out in test [8]: Cytochrome P450 (CYP1A2), CYP1A2 (gene 1544)
The experiment in a line: LTEA_HepaRG_CYP1A2: Life Technologies and Expression Analysis (LTEA) Assay for Cytochrome P450 (CYP1A2) using HepaRG (AID 2283479). An outline of the steps: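 Differentiated human HepaRG cells in serum-free induction medium exposed 48 hours in duplicate to 8 half-log concentrations from 100 uM, 0.5% DMSO. CYP1A2 mRNA quantified by qRT-PCR, normalized to ACTB, GAPDH and POLR2A; bidirectional fitting versus DMSO.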

Read-out in test [9]: cysteine-aspartic acid protease (CASP8), CASP8 (gene 841)
The experiment in a line: LTEA_HepaRG_CASP8: Life Technologies and Expression Analysis (LTEA) Assay for cysteine-aspartic acid protease (CASP8) using HepaRG (AID 2283480). The method in brief: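 qRT-PCR readout of CASP8 mRNA, normalized to three housekeeping genes, after 48 h chemical exposure of HepaRG cells; 8-point half-log series, top 100 uM, 0.5% DMSO vehicle. Bidirectional curve fitting against DMSO baseline.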

Read-out in test [10]: Cytochrome P450 (CYP2B6), CYP2B6 (gene 1555)
The test is described as follows: LTEA_HepaRG_CYP2B6: Life Technologies and Expression Analysis (LTEA) Assay for Cytochrome P450 (CYP2B6) using HepaRG (AID 2283481). The method in brief:
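Differentiated human HepaRG cells in serum-free induction medium, dosed in duplicate for 48 h over 8 half-log concentrations topping at 100 uM (0.5% DMSO). CYP2B6 mRNA measured by TaqMan qRT-PCR, normalized to ACTB, GAPDH, POLR2A; bidirectional fit versus DMSO.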

Read-out in test [11]: Cytochrome P450 2C19 (Homo sapiens) (UniProt P33261)
The test is described as follows: LTEA_HepaRG_CYP2C19: Life Technologies and Expression Analysis (LTEA) Assay for CYP2C19 using HepaRG (AID 2283482). The method in brief:
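Differentiated HepaRG cells in serum-free induction medium exposed 48 h in duplicate, 8 concentrations from 100 uM by half-log steps in 0.5% DMSO. CYP2C19 mRNA measured by TaqMan qRT-PCR, normalized to ACTB, GAPDH, POLR2A. Bidirectional fit versus DMSO.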

Read-out in another test: CYP2C8 (gene 1558)
The test is described as follows: LTEA_HepaRG_CYP2C8: Life Technologies and Expression Analysis (LTEA) Assay for CYP2C8 using HepaRG (AID 2283483). The method in brief:
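HepaRG (human liver line), 48 h chemical exposure, 8-pt half-log series from 100 uM, 0.5% DMSO vehicle. Readout: CYP2C8 transcript by qRT-PCR, housekeeping-normalized. Bidirectional fit vs DMSO baseline.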

Read-out in another test: CYP2E1 (gene 1571)
The experiment in a line: LTEA_HepaRG_CYP2E1: Life Technologies and Expression Analysis (LTEA) Assay for CYP2E1 using HepaRG (AID 2283485). An outline of the steps: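 Readout is qRT-PCR of CYP2E1 mRNA, normalized to three housekeeping genes and fitted bidirectionally against 0.5% DMSO. HepaRG cells were dosed 48 h at eight concentrations, highest 100 uM with half-log dilutions.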

Read-out in another test: CYP4A11 (gene 1579)
The experiment in a line: LTEA_HepaRG_CYP4A11: Life Technologies and Expression Analysis (LTEA) Assay for CYP4A11 using HepaRG (AID 2283486). An outline of the steps: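 Differentiated HepaRG cells, 48 h after plating, exposed in duplicate for 48 h to 8 half-log concentrations up to 100 uM in 0.5% DMSO in serum-free induction medium. CYP4A11 mRNA measured by TaqMan qRT-PCR, normalized to ACTB, GAPDH and POLR2A.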

Read-out in test [12]: Cytochrome P450 3A4 (Homo sapiens) (UniProt P08684)
The experiment in a line: LTEA_HepaRG_CYP3A4: Life Technologies and Expression Analysis (LTEA) Assay for CYP3A4 using HepaRG (AID 2283487). An outline of the steps: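 CYP3A4 transcript measured by TaqMan qRT-PCR and normalized to three housekeeping genes after 48 h chemical exposure of human HepaRG cells. Top concentration 100 uM, half-log steps, 0.5% DMSO vehicle; gain or loss fitted against DMSO baseline.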

SMILES strings stand for the structures. Activity calls are given as the source filed them. How the source made its calls: active means hit-call score of the fitted dose curve at least 0.9, where 1 is the maximum; inactive means score below 0.9.

Sequence of Cytochrome P450 3A4 (Homo sapiens) (P08684 whole entry, looked up): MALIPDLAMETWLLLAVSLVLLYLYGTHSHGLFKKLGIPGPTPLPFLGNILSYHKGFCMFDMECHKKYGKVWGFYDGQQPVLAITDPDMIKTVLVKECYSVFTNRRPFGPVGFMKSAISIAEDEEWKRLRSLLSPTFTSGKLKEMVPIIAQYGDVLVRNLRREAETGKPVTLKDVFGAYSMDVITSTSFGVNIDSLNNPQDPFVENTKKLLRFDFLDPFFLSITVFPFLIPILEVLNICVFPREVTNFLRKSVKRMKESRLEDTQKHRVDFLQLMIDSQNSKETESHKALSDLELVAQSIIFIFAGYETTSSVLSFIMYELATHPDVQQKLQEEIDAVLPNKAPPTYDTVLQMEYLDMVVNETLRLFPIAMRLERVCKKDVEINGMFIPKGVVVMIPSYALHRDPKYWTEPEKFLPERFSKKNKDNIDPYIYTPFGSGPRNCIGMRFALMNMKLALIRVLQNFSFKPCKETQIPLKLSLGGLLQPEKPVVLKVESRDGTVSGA
Sequence of Caspase-3 (Homo sapiens) (P42574 whole entry, looked up): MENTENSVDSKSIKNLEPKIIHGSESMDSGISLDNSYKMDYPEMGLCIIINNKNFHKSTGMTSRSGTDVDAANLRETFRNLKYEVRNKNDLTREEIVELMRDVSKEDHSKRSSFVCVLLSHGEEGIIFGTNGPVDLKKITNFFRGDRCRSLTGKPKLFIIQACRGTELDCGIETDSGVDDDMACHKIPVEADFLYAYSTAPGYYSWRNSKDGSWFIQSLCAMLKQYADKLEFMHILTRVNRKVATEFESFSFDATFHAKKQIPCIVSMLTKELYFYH
Sequence of Apoptosis regulator Bcl-2 (Homo sapiens) (P10415 whole entry, looked up): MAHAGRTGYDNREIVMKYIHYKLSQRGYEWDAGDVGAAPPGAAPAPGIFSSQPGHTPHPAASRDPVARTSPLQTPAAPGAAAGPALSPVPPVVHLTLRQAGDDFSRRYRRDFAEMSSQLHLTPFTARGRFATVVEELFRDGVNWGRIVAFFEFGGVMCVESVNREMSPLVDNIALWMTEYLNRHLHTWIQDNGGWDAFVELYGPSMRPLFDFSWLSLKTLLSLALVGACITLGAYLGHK
Sequence of Cytochrome P450 2C19 (Homo sapiens) (P33261 whole entry, looked up): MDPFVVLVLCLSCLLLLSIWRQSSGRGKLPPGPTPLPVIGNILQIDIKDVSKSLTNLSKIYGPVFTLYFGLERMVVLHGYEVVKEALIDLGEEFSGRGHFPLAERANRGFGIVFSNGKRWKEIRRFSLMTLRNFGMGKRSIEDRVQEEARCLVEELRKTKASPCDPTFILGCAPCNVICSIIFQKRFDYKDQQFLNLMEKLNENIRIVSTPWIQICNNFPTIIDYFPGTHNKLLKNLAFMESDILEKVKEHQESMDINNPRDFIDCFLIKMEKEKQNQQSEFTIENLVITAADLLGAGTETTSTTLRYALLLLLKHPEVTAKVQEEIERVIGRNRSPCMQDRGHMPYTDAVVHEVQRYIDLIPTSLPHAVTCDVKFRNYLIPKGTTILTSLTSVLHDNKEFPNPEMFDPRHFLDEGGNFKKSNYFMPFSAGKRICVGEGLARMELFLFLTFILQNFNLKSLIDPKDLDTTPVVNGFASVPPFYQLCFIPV

The AC50 is the concentration at which the activity in the assay is half-maximal. As for `CCOC(=O)C(C)Oc1ccc(Oc2nc3ccc(Cl)cc3o2)cc1` (stereo not given), the result (in test [1]; in [2]; in test [3]; in test [4]; with BCL2L11 (gene 10018); in [6]) was inactive. Further, the outcome (with Caspase-3 (Homo sapiens); in test [7]; in test [8]; in test [9]; with CYP2C8 (gene 1558); with CYP4A11 (gene 1579)) was inactive. In addition, the outcome in [12] was inactive. The AC50 in [5] is 11.5 µM (active); in test [10], 3.22 µM (active); in [11], 14 µM (active); with CYP2E1 (gene 1571), 35.6 µM (active).
As to `Cc1nn(C)c(Oc2ccccc2)c1C=NOCc1ccc(C(=O)OC(C)(C)C)cc1`, the call (in test [1]; in test [3]; with Caspase-3 (Homo sapiens); in [7]; in [9]) was inactive. Further, the AC50 in test [2] is 22.2 µM (active); in [4], 4 µM (active); with BCL2L11 (gene 10018) it was 2.53 µM (active); in test [5], 29.9 µM (active); in test [6] it was 7.02 µM (active); in [8], 2.35 µM (active). Further, the AC50 in test [10] is 1.68 µM (active); in test [11], 29.2 µM (active); in the test with CYP2C8 (gene 1558) it was 25.7 µM (active); in the test with CYP2E1 (gene 1571), 2.75 µM (active); in [12], 1.84 µM (active).
Turning to `S=C([S-])NCCNC(=S)[S-].[Mn+2]`, the compound was called inactive (in test [1]; in test [2]; in the test with BCL2L11 (gene 10018); in test [6]; in test [7]). The AC50 in test [3] is 0.628 µM (active); in test [4], 3.16 µM (active); in [5], 3.64 µM (active); with Caspase-3 (Homo sapiens) it was 0.594 µM (active); in test [8], 0.654 µM (active); in [9], 3.99 µM (active). In addition, the AC50 in [10] is 2.35 µM (active); in [11], 4.61 µM (active); with CYP2C8 (gene 1558), 2.31 µM (active); with CYP2E1 (gene 1571), 3.82 µM (active); in test [12] it was 3.36 µM (active).
For `c1ccc(Nc2ccccc2)cc1`, the result (in test [1]; in test [2]; in test [3]; in [4]; with BCL2L11 (gene 10018); in test [5]) was inactive. Also, the compound was classed as inactive (in [6]; in the test with Caspase-3 (Homo sapiens); in test [7]; in [8]; in test [9]; in test [11]). Also, the outcome (with CYP2C8 (gene 1558); in the test with CYP2E1 (gene 1571); in test [12]) was inactive. For the same compound, in [10], the AC50 was 24.9 µM (active).
